Test [1] can be described thus: qHTS of pediatric cancer cell lines to identify multiple opportunities for drug repurposing: Confirmatory screen for NB-EBc1 cells (AID 1347115).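 Further: cells exposed to compound for 48 h before the viability read; nearly all actives have a fitted effect of over 45% in size.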 Further: potency means the concentration at half of the fitted maximal effect. Summed up: (§1)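 Cells (500-1,000/well) rested 5 h, then received compounds for 48 h; metabolically active cells were measured by CellTiter-Glo luminescence. Final concentrations spanned up to 46 µM (MIPE, 11-point) or 0.59 nM-46 µM (NPC, 8-point) in primary screens, 11-point in follow-ups.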
(Quantitative high-throughput screening tests each substance at several concentrations.)

Test [2] is described as follows: qHTS of pediatric cancer cell lines to identify multiple opportunities for drug repurposing: Confirmatory screen for SJ-GBM2 cells (AID 1347116). Further: nearly all actives have a fitted effect of over 60% in size. Further: potency means the concentration at half of the fitted maximal effect. The method in brief: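 Viability measured as metabolically active cells via CellTiter-Glo luminescence following 48 hours of compound exposure, 11-point dilutions in confirmatory testing. 500-1,000 cells/well plated 5 hours before dosing; controls were DMSO and 2.3 µM bortezomib.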

Test [3] can be described thus: qHTS of pediatric cancer cell lines to identify multiple opportunities for drug repurposing: Confirmatory screen for BT-37 cells (AID 1347117). Further: nearly all actives have a fitted effect of over 55% in size. Further: potency means the concentration at half of the fitted maximal effect. The method in brief: as §1
Test [4] can be described thus: qHTS of pediatric cancer cell lines to identify multiple opportunities for drug repurposing: Confirmatory screen for TC32 cells (AID 1347118).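 Further: potency means the concentration at half of the fitted maximal effect; cells exposed to compound for 48 h before the read; nearly all actives have a fitted effect of over 65% in size.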 Summed up:
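Measured quantity: luminescence from CellTiter-Glo, reflecting metabolically active TC32 cells following 48 h of compound. Curves came straight from multi-point titrations, with 8 or 11 points in primary and 11 in confirmatory screening.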

Test [5] can be described thus: qHTS of pediatric cancer cell lines to identify multiple opportunities for drug repurposing: Confirmatory screen for MG 63 (6-TG R) cells (AID 1347119). Further: nearly all actives have a fitted effect of over 55% in size. Further: potency means the concentration at half of the fitted maximal effect. Summed up:
as §1

The nature of test [6]: qHTS of pediatric cancer cell lines to identify multiple opportunities for drug repurposing: Confirmatory screen for control Hh wild type fibroblast cells (AID 1347121). Further: nearly all actives have a fitted effect of over 70% in size. Further: potency means the concentration at half of the fitted maximal effect. The method in brief: as §1
The nature of test [7]: qHTS of pediatric cancer cell lines to identify multiple opportunities for drug repurposing: Confirmatory screen for Rh18 cells (AID 1347125). Further: nearly all actives have a fitted effect of over 55% in size. Further: potency means the concentration at half of the fitted maximal effect. The method in brief:
as §1

Test [8] in a line: qHTS of pediatric cancer cell lines to identify multiple opportunities for drug repurposing: Confirmatory screen for Saos-2 cells (AID 1347127). Further: nearly all actives have a fitted effect of over 60% in size. Further: potency means the concentration at half of the fitted maximal effect. The method in brief:
as §1

Test [9] is described as follows: qHTS of pediatric cancer cell lines to identify multiple opportunities for drug repurposing: Confirmatory screen for OHS-50 cells (AID 1347128).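 Further: potency means the concentration at half of the fitted maximal effect; compound exposure lasted 48 h at 37 degrees C; nearly all actives have a fitted effect of over 55% in size.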 Summed up:
as §1

Test [10] in a line: qHTS of pediatric cancer cell lines to identify multiple opportunities for drug repurposing: Confirmatory screen for SK-N-SH cells (AID 1347129).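 Further: cells exposed to compound for 48 h before viability read; nearly all actives have a fitted effect of over 60% in size.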 Further: potency means the concentration at half of the fitted maximal effect. Summed up: as §1
Test [11] has as its system Zika virus NS2B-NS3 protease. The test is described as follows: Primary screen GU AMC qHTS for Zika virus inhibitors (AID 1347154). Further: nearly all actives have a fitted effect of over 70% in size. Summed up:
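Fluorogenic AMC-substrate cleavage by noncovalent NS2B-NS3 protease complex (25 nM, pH 8.0 Tris buffer with Tween 20) followed for 15 minutes at room temperature (~20% conversion). Percent inhibition from ex340/em450 signal change, fitted by 4-parameter Hill equation.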

The nature of test [12]: qHTS of pediatric cancer cell lines to identify multiple opportunities for drug repurposing: Confirmatory screen for U-2 OS cells (AID 1347122). Further: nearly all actives have a fitted effect of over 65% in size. Further: potency means the concentration at half of the fitted maximal effect. Summed up:
as §1

A short description of test [13]: qHTS of pediatric cancer cell lines to identify multiple opportunities for drug repurposing: Confirmatory screen for Rh41 cells (AID 1347123).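 Further: 48 h compound exposure; nearly all actives have a fitted effect of over 60% in size.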 Further: potency means the concentration at half of the fitted maximal effect. Summed up: as §1
The nature of test [14]: qHTS of pediatric cancer cell lines to identify multiple opportunities for drug repurposing: Confirmatory screen for Rh30 cells (AID 1347126). Further: nearly all actives have a fitted effect of over 55% in size. Further: potency means the concentration at half of the fitted maximal effect. The method in brief:
as §1

The nature of test [15]: qHTS of pediatric cancer cell lines to identify multiple opportunities for drug repurposing: Confirmatory screen for RD cells (AID 1347124).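 Further: cells exposed to compound for 48 h before viability readout; nearly all actives have a fitted effect of over 65% in size.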 Further: potency means the concentration at half of the fitted maximal effect. The method in brief:
as §1

Among the data in PubChem BioAssay (NCATS) are Potency values, retold here.

Inconclusive results are not listed. Calls of active or inactive are those of the source. The call rests on the fitted dose curve; in most records, active means well fitted curve in the direction sought with a large enough effect; inconclusive means small, poorly fitted or top-dose-only effect, or another doubt; inactive means no such curve, though single readings can be large; an effect the other way counts as inactive or inconclusive.

`CC[C@@H]1C(=O)N(C)c2cnc(Nc3ccc(C(=O)NC4CCN(C)CC4)cc3OC)nc2N1C1CCCC1`: the Potency was 3290 nM (active) in test [1]; 1040 nM (active) in test [2]; 131 nM (active) in test [3]; 52.2 nM (active) in test [4]; 92.8 nM (active) in [5]; 18500 nM (active) in test [6]. In addition, the Potency in test [7] is 18500 nM (active); in test [8], 36.9 nM (active); in [9], 52.2 nM (active); in test [10], 6620 nM (active). In test [11], the Potency entry was “inactive”.
`CC[C@@H]1C(=O)N(C)c2cnc(Nc3ccc(C(=O)NC4CCC(N5CCN(CC6CC6)CC5)CC4)cc3OC)nc2N1C(C)C` (some centres not stated): the Potency result in [1], in test [2], in test [3], in test [5], in test [6] and in [12] was “inactive” each time. Besides, the Potency entry in test [13], in [7], in test [14], in test [8], in test [10] and in test [11] was “inactive” each time.
With `COc1cccc2nc(-c3cccs3)nc(NN3C(=O)C=C(C)C3=O)c12`, the Potency in [1] was 2080 nM (active); in [2] it was 7370 nM (active); in [3] it was 1040 nM (active); in test [4], 737 nM (active); in test [5], 2930 nM (active); in test [12], 1850 nM (active). Moreover, the Potency was 827 nM (active) in [13]; 5220 nM (active) in test [15]; 20800 nM (active) in test [7]; 3690 nM (active) in test [14]; 2930 nM (active) in test [8]; 2960 nM (active) in [10]. Moreover, the Potency entry in test [11] is “inactive”.
As for `Nc1ccccc1NC(=O)c1ccc(CNc2nccc(-c3cccnc3)n2)cc1`, the Potency result in test [1], in test [3], in test [5], in test [6] and in test [11] was “inactive” throughout. In addition, the Potency was 1470 nM (active) in [2]; 414 nM (active) in [12]; 1650 nM (active) in test [15]; 1170 nM (active) in [7]; 1650 nM (active) in test [14].
Consider `Cn1c(=O)n(-c2ccc(C(C)(C)C#N)cc2)c2c3cc(-c4cnc5ccccc5c4)ccc3ncc21`, for which the Potency was 7370 nM (active) in [1]; 3290 nM (active) in test [2]; 1170 nM (active) in test [3]; 827 nM (active) in test [4]; 369 nM (active) in test [5]; 2930 nM (active) in test [12]. The Potency in test [13] is 2330 nM (active); in [14] it was 2330 nM (active); in test [9], 5850 nM (active). Moreover, the Potency result in [11] was “inactive”.
Consider `O=C(C=Cc1cccc(S(=O)(=O)Nc2ccccc2)c1)NO`, for which the Potency is 2140 nM (active) in [1]; 2140 nM (active) in [2]; 1700 nM (active) in test [3]; 759 nM (active) in test [4]; 2690 nM (active) in test [5]; 2400 nM (active) in test [12]. Further, the Potency in test [13] was 5370 nM (active); in test [7], 1910 nM (active); in [14] it was 5370 nM (active); in [8], 1910 nM (active); in test [9], 7590 nM (active); in [10], 13600 nM (active). For the same compound, the Potency result in test [11] was “inactive”.
Consider `CCC1=C[C@@H]2CN(C1)Cc1c([nH]c3ccccc13)[C@@](C(=O)OC)(c1cc3c(cc1OC)N(C)[C@@H]1[C@@](O)(C(=O)OC)[C@H](OC(C)=O)[C@]4(CC)C=CCN5CC[C@]31[C@@H]54)C2`, for which the Potency result in [1], in test [6], in [7] and in test [11] was “inactive” throughout. In addition, the Potency in test [2] is 5220 nM (active); in [3], 7370 nM (active); in test [5], 13100 nM (active); in [12], 7370 nM (active); in test [13], 369 nM (active); in [15], 369 nM (active). In addition, the Potency in test [14] is 23300 nM (active); in test [8], 7370 nM (active); in test [9], 11700 nM (active); in test [10] it was 5900 nM (active).
Regarding `C#Cc1cccc(Nc2ncnc3cc(OC)c(OCCCCCCC(=O)NO)cc23)c1`, the Potency in test [1] was 1700 nM (active); in test [2], 1910 nM (active); in test [3], 759 nM (active); in test [4] it was 676 nM (active); in test [5], 851 nM (active); in test [6] it was 10700 nM (active). For the same compound, the Potency is 1350 nM (active) in [12]; 1070 nM (active) in test [13]; 1200 nM (active) in [15]; 1910 nM (active) in [7]; 2140 nM (active) in test [14]; 1350 nM (active) in test [8]. Besides, the results for the Potency in test [9] and in [10] were 2400 nM (active) and 2410 nM (active), respectively.
For `COC(=O)[C@]12CCC(C)(C)C[C@@H]1[C@@H]1C(=O)C=C3[C@@]4(C)C=C(C#N)C(=O)C(C)(C)[C@@H]4CC[C@@]3(C)[C@]1(C)CC2`, the Potency in test [1] was 5850 nM (active); in test [2] it was 4140 nM (active); in test [3] it was 3690 nM (active); in test [4] it was 3290 nM (active); in test [5], 4650 nM (active); in [6] it was 7370 nM (active). The Potency is 2080 nM (active) in test [12]; 2330 nM (active) in test [13]; 1650 nM (active) in test [15]; 5220 nM (active) in test [7]; 3290 nM (active) in [14]; 3690 nM (active) in test [8]. For the same compound, the Potency is 5220 nM (active) in [9] and 2090 nM (active) in test [10].
`C=CC(=O)Nc1cccc(Oc2nc(Nc3ccc(N4CCN(C)CC4)cc3OC)ncc2Cl)c1`: the Potency result in test [1], in test [6] and in [11] was “inactive” each time. Besides, the Potency in test [2] was 11700 nM (active); in test [3] it was 20800 nM (active); in test [4], 14700 nM (active); in test [5] it was 23300 nM (active); in test [13], 16500 nM (active); in [7], 20800 nM (active). Moreover, the Potency in [14] was 13100 nM (active); in [8], 23300 nM (active); in test [10], 18700 nM (active).
With `Nc1ccccc1NC(=O)c1ccc(CNC(=O)OCc2cccnc2)cc1`, the Potency was 30200 nM (active) in test [1]; 13500 nM (active) in test [2]; 3020 nM (active) in test [3]; 3020 nM (active) in test [4]; 2400 nM (active) in test [5]; 135 nM (active) in [12]. The Potency in [13] was 2400 nM (active); in test [7], 7590 nM (active); in test [14], 19100 nM (active); in test [8] it was 2140 nM (active); in [9], 10700 nM (active). In test [11], the Potency result was “inactive”.
In the case of `CCOc1cc2ncc(C#N)c(Nc3ccc(F)c(Cl)c3)c2cc1NC(=O)C=CCN(C)C`, the Potency result in test [1], in test [2], in test [6], in test [15], in test [7] and in [11] was “inactive” in each case. Moreover, the Potency in test [3] is 65.7 nM (active); in [4] it was 58.5 nM (active); in test [8], 104 nM (active); in test [9] it was 147 nM (active).
As to `CC1(C)OC2=C(C(=O)c3ccccc3C2=O)[C@H](NCc2ccccc2)[C@H]1O`, the Potency in test [1] was 9270 nM (active); in test [2], 7370 nM (active); in [3], 5220 nM (active); in test [5], 16500 nM (active); in test [6] it was 13100 nM (active); in test [12] it was 1850 nM (active). For the same compound, the Potency in test [13] is 2930 nM (active); in test [7], 7370 nM (active); in [8], 8270 nM (active); in test [9] it was 7370 nM (active); in test [10], 5900 nM (active). For the same compound, the Potency result in test [11] was “inactive”.
